The values below come from the supplement of paper PMC6522484.

± gives the standard deviation of the averaged measurements.

Assay [1] has as its system DLD1. Nature of the assay: cell viability (CellTiter-Glo) relative to plate median (fraction of plate median); higher = more viable cells. As to conditions: 5 µM; treatment time 24 h; reporter: 7TFP. In outline: (§1)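 Normalisation used webcellHTS2 in additive mode without log transformation, scaling each well's luminescence to the plate median. The luminescence was firefly luciferase or CellTiterGlo, read on a Tecan F500 from parallel plates of colorectal cancer cells stably transduced with lentiviral TCF/Wnt firefly luciferase reporters. Those cells had been given library compounds at a final 5 µM for 24 h, and two independent replicates were averaged.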

Assay [2] deals with HCT116. The assay is described as above. The conditions noted are these: 5 µM; treatment time 24 h; reporter: TCF4/Wnt. The essentials: as §1
For assay [3], the system named is SW480. The assay is described as above. As to conditions: 5 µM; treatment time 24 h; reporter: 7TFP. In outline: as §1
Assay [4] relates to DLD1. In words: TCF/Wnt firefly luciferase reporter signal relative to plate median (fraction of plate median); higher = higher Wnt reporter signal. The conditions noted are these: 5 µM; treatment time 24 h; reporter: 7TFP. In outline:
as §1

For assay [5], the system named is SW480. The description is as above. As to conditions: 5 µM; treatment time 24 h; reporter: 7TFP. In outline: as §1
In assay [6] the test system is DLD1. Nature of the assay: cell viability (CellTiter-Glo) relative to plate median (fraction of plate median); higher = more viable cells. As to conditions: 10 µM, treatment time 24 h. In outline:
(§2)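 Colorectal cancer cell lines carrying stably transduced lentiviral TCF/Wnt firefly luciferase reporters (7TFP or TCF4/Wnt) were plated in 384-well plates and treated 24 h later with kinase inhibitor library compounds at a final 10 µM for 24 h. Firefly luciferase or CellTiterGlo luminescence was read on parallel plates with a Tecan F500 reader. Signals were normalised per well to the plate median in webcellHTS2 (additive, no log transformation), and values are the mean of two independent replicates.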

The subject of assay [7] is HCT116. The description is as above. The conditions noted are these: 10 µM; treatment time 24 h; reporter: TCF4/Wnt. In outline: as §2
Assay [8] deals with SW480. Described as above. The conditions noted are these: 10 µM; treatment time 24 h; reporter: 7TFP. The essentials:
as §2

Assay [9] relates to DLD1. In words: TCF/Wnt firefly luciferase reporter signal relative to plate median (fraction of plate median); higher = higher Wnt reporter signal. As to conditions: 10 µM, treatment time 24 h. The essentials:
as §2

The test system of assay [10] is HCT116. The description is as above. The conditions noted are these: 10 µM; treatment time 24 h; reporter: TCF4/Wnt. The essentials: as §2
In assay [11] the test system is SW480. Described as above. As to conditions: 10 µM; treatment time 24 h; reporter: 7TFP. The essentials: as §2

`NCCc1c[nH]c2ccccc12`: the cell viability in assay [1] stood at 0.991 ± 0.041; in assay [2], 1.03 ± 0.16; in [3], 0.952 ± 0.061. Also, the results for the “TCF/Wnt firefly luciferase reporter signal” value in [4] and in assay [5] were 0.988 ± 0.045 and 1.03 ± 0.021, respectively.

For the compound `CC(=O)Oc1ccc(/C=C/c2cc(OC(C)=O)cc(OC(C)=O)c2)cc1`, the cell viability in assay [1] turned out to be 1.05 ± 0.042; in assay [2], 1.02 ± 0.014; in [3], 1.09 ± 0.021. The figures for the “TCF/Wnt firefly luciferase reporter signal” value in [4] and in assay [5] were 1.14 ± 0.26 and 1.17 ± 0.078, respectively.

`CCCCC[C@H](O)c1c(O)cc2c(c1O)C(=O)c1c(O)cc(O)cc1C2=O` [Averantin]: the cell viability in [1] came to 1.02 ± 0.035; in [2], 1.075 ± 0.0071; in assay [3], 0.9935 ± 0.00071. For the same compound, the entries for the “TCF/Wnt firefly luciferase reporter signal” value in assay [4] and in assay [5] were 1 ± 0.11 and 0.939 ± 0.14, respectively.

As for `CCN1CCN(C(=O)Cc2ccc(Nc3ncc(F)c(Nc4ccc(C(=O)Nc5ccccc5Cl)cc4)n3)cc2)CC1` [Aurora A Inhibitor I], the cell viability in assay [6] (reporter: 7TFP) turned out to be 0.955 ± 0.036; in [6] (reporter: TCF4/Wnt), 1.09 ± 0.057; in assay [7], 1.09 ± 0.14; in assay [8] it was 0.927 ± 0.093. Moreover, the “TCF/Wnt firefly luciferase reporter signal” value in [9] (reporter: 7TFP) is 1.16 ± 0.057; in assay [9] (reporter: TCF4/Wnt), 1.16 ± 0.028; in [10], 1.21 ± 0.071; in assay [11], 1.02 ± 0.035.

As to `O=c1[nH]c2ccc(Cl)cc2c(N[C@@H]2CN3CCC2CC3)c1-c1nc2ccccc2[nH]1`, the cell viability in assay [6] (reporter: 7TFP) came out at 1.004 ± 0.0092; in [6] (reporter: TCF4/Wnt), 1.06 ± 0.05; in assay [7], 0.521 ± 0.25; in [8], 0.992 ± 0.025. Besides, the “TCF/Wnt firefly luciferase reporter signal” value in assay [9] (reporter: 7TFP) amounted to 2.27 ± 0.078; in [9] (reporter: TCF4/Wnt) it was 2.27 ± 0.18; in assay [10], 0.439 ± 0.17; in assay [11], 1.8 ± 0.099.

As to `CN[C@@H]1C[C@H]2O[C@@](C)([C@@H]1OC)n1c3ccccc3c3c4c(c5c6ccccc6n2c5c31)C(=O)NC4` [Staurosporine], the cell viability in [6] (reporter: 7TFP) came out at 0.617 ± 0.047; in assay [6] (reporter: TCF4/Wnt), 0.701 ± 0.067; in [7], 0.23 ± 0.13; in [8], 0.68 ± 0.25; in assay [1], 0.837 ± 0.027; in assay [2], 0.712 ± 0.0099. The cell viability in [3] was 1.14 ± 0.035. Further, the “TCF/Wnt firefly luciferase reporter signal” value in assay [4] was determined as 0.583 ± 0.023; in [5], 0.965 ± 0.045; in assay [9] (reporter: 7TFP), 0.204 ± 0.069; in assay [9] (reporter: TCF4/Wnt) it was 0.2 ± 0.04; in assay [10], 0.103 ± 0.0065; in [11], 0.346 ± 0.19.

`Cc1ccc(O)cc1.Cc1cccc(O)c1.Cc1ccccc1O`: the cell viability in [1] was found to be 1.085 ± 0.0071; in assay [2] it was 1.08 ± 0.14; in assay [3], 1.01 ± 0.014. Further, the “TCF/Wnt firefly luciferase reporter signal” value in assay [4] is 1.09 ± 0.064; in assay [5], 1.09 ± 0.057.

For `COc1cc2c(cc1O)C[C@H]1c3c(cc(O)c(OC)c3-2)CCN1C`, the cell viability in assay [1] worked out at 1.02 ± 0.095; in [2] it was 1.06 ± 0.086; in assay [3] it was 1.12 ± 0.13. Also, the “TCF/Wnt firefly luciferase reporter signal” value amounted to 0.882 ± 0.033 in [4] and 1.01 ± 0.17 in assay [5].

In the case of `CC(C)=CCC[C@]1(C)C=Cc2c(O)c3c(c(CC=C(C)C)c2O1)O[C@]12C(=C[C@@H]4C[C@H]1C(C)(C)O[C@@]2(C/C=C(/C)C(=O)O)C4=O)C3=O`, the cell viability in [1] amounted to 0.965 ± 0.12; in [2], 0.993 ± 0.053; in [3], 1.09 ± 0.14. In addition, the “TCF/Wnt firefly luciferase reporter signal” value in [4] amounted to 1.05 ± 0.095; in assay [5], 1.09 ± 0.028.
